In PubChem BioAssay (NCATS):
Inconclusive results are not listed. Where a call stands in place of a potency, no number is given. Values without a mark were called inactive. The source made the active and inactive calls. Calls follow the shape of the dose curve; as a rule, active = well fitted inhibition curve with a large enough effect; inconclusive = small, poorly fitted or top-dose-only effect; inactive = flat fitted curve, though single readings scatter.

Assay: Drug repurposing screens with cells derived from glioblastoma tumor samples (AID 1345199); also: nearly all actives have a fitted effect of over 40% in size
Conditions: GBM patient neurospheres viability, ATP luminescence, 48 h; Potency: tumour line A; series mostly up to 45.9 µM; activity, negative = cell killing: at the top concentration
Method: CD133+ cells were isolated from GBM patient biopsies and cultured as neurospheres. Neurospheres from four patients were used to screen the NCATS pharmaceutical collection (NPC) library of approved drugs and bioactive compounds. […] The neurospheres were incubated with drugs for 48 hours in 1536-well format, then assayed with an ATP content cell viability assay. […] These hits were cherry picked to confirm activity in the four original GBM lines screened plus three other slower growing GMB lines (unable to yield enough cells for a full primary screen). Variable activities of the confirmed primary hits in the different GBM patient lines were observed. The patient line 206 responded to the greatest number of compounds and line 923 responded to the least amount of active compounds.

SMILES	Potency	activity, negative = cell killing
OCCN(CCO)CCO	inactive	–
C[C@]12CC[C@H]3[C@@H](CCC4=CC(=O)CC[C@@]43C)[C@@H]1CC[C@H]2O	–	-14.5%
COc1cc(C[C@H](C)N)c(OC)cc1C	inactive	–
CNC(C)Cc1ccccc1 (configuration not stated)	inactive	–
O=Cc1ccccc1	inactive	–
CNC(C)CC1CCCCC1 (configuration not stated)	inactive	–
CC(=O)[C@@]1(O)CC[C@H]2[C@@H]3CCC4=CC(=O)CC[C@]4(C)C3(F)[C@@H](O)C[C@@]21C (some centres not stated)	inactive	–
C[C@@H]1[C@H]2Cc3ccc(O)cc3[C@]1(C)CCN2C	–	-11.1% [at 194 µM, tumour line B]
Oc1ccc2c3c1O[C@H]1[C@@H](O)C=C[C@H]4[C@H](C2)NCC[C@@]341	inactive	–
CCOc1cc(C=O)ccc1O	inactive	–
COC(=O)c1ccccc1C(=O)OC	inactive	–
CCCCNC(C)(C)[P+](=O)O	inactive	–
Clc1ccc([C@@H]2C[C@H]3CC[C@@H]2N3)cn1	inactive	–
C[N+](C)(C)CC(=O)[O-]	inactive	–
COc1ccc(OC)c(C[C@H](C)N)c1	–	-14% [at 108 µM, tumour line B]
C=CCC1([C@@H](C)CCC)C(=O)NC(=O)NC1=O	–	-17% [at 91.6 µM, tumour line B]

SMILES	Potency	activity, negative = cell killing
O=C1CN=C(c2ccccc2)c2cc(Cl)ccc2N1	inactive	–
CN(C)CCO	inactive	–
COC(=O)[C@H]1[C@@H](OC(=O)c2ccccc2)C[C@@H]2CC[C@H]1N2C	inactive	–
CN[C@]1(c2ccccc2Cl)CCCCC1=O	inactive	–
C[C@]12CCC(=O)C[C@@H]1CC[C@@H]1[C@@H]2CC[C@@]2(C)[C@H]1CC[C@]2(C)O	inactive	–
CCN(CC)/[N+]([O-])=N/O	inactive	–
c1ccc2c(c1)Sc1ccccc1N2C[C@@H]1CN2CCC1CC2	inactive	–
C/C=C(\CC)C(=O)NC(N)=O	inactive	–
CCOP(=S)(OCC)SCSc1ccc(Cl)cc1	inactive	–
O=P1(N(CCCl)CCCl)NC(OO)CCO1 (configuration not stated)	inactive	–
CCOC(=O)C1(c2ccccc2)CCCN(C)CC1 (configuration not stated)	inactive	–
CC(N)Cc1ccc2c(c1)OCO2 (configuration not stated)	inactive	–
C[C@@H](N)C(=O)c1ccccc1	inactive	–
O=C(O)CCCO	inactive	–
CN[C@@]1(c2ccccc2Cl)CCCCC1=O	inactive	–
C1CN(P2(N3CC3)=NP(N3CC3)(N3CC3)=NP(N3CC3)(N3CC3)=N2)CCO1 (configuration not stated)	inactive	–
